Assay outcomes: PubChem BioAssay, National Center for Advancing Translational Sciences (NCATS)
The list is not random: actives were taken first. Their share in the collection is about 7.9%.
HCV inhibitor = qHTS Assay for Inhibitors of Hepatitis C Virus (HCV) | Potency, µM (series often up to 41.8 µM), without a hit: at the highest dose activity change, negative = inhibition, usual class: inhibitors | 340,000 tested, 3.4% active | Huh7.5.1 HCVcc-Cre infection, luciferase reporter, 44 h; active = well fitted inhibition curve with a large enough effect; inconclusive = small, poorly fitted or top-dose-only effect, or another doubt; inactive = no such curve, though single readings can be large or run the other way; also: potency is read from the fitted curve at half-maximal effect
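Reporter virus HCVcc-Cre (~0.5 moi) infects cells exposed to compound; seeding density 1,000 cells/well with 4 h settling beforehand. Luminescence, 15 sec read, taken 44 h post-infection following a 15 min RT substrate incubation.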
FMDV antiviral = High Throughput Screening for Foot and Mouth Disease Virus Antivirals; FMDV antiviral cell-based qHTS; Potency, µM (top dose mostly 57.9 µM), for the others: at the top dose activity change, negative = inhibition, usual class: inhibitors; 410,000 tested, 1.2% active; AID 1159524, 2015; calls by dose curve; tested in HEK293T cells; also: read-out not given here; potency is read from the fitted curve at half-maximal effect; nearly all actives have a fitted effect of over 45% in size
HCMV antiviral = qHTS Assay for inhibitors of the human cytomegalovirus (HCMV); HFF cells, HCMV-luciferase reporter, 72 h; hits give low values; activity change, negative = inhibition, % at 57.5 µM; 410,000 tested, 4.5% active; AID 1259415, 2018; in the data active = activity change below about -60%; inconclusive = no clear call, values can overlap the other calls; inactive = above about -39%
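Steps: HFFs plated, 16 h 37C; compounds added; HCMV-luciferase added to MOI 1 PFU/cell; 72 h 37C; OneGlo reagent, 5 min room temperature; luminescence read, normalized to controls.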
Marburg entry inh = qHTS for inhibitors of binding or entry into cells for Marburg Virus | Marburg virus pseudotyped entry inhibition, cell reporter | Potency, µM (titrated, usually from 37.8 µM), for the others: at the top dose activity change, negative = inhibition, actives largely listed as inhibitors | 300,000 tested, 1.8% active; calls by dose curve; tested in HEK293 cells; also: potency is read from the fitted curve at half-maximal effect
LASV entry inh = qHTS for Inhibitors of binding or entry into cells for Lassa Virus; Lassa virus pseudotype entry inhibition, cell reporter; Potency, µM (titrated, usually from 37.9 µM), for the others: top-dose activity change, negative = inhibition, usual class: inhibitors; 300,000 tested, 1.2% active; AID 540256, 2011; calls by dose curve; tested in HEK293 cells; also: potency is read from the fitted curve at half-maximal effect; nearly all actives have a fitted effect of over 50% in size
Active calls of the source: *; ! = not confirmed by another sample; [ ] = remark or other dose. % is scaled to controls: 0 for no effect and ±100 for the full control effect.

How did CC(=O)Nc1cc2ccccc2oc1=O do in these assays?
HCV inhibitor: 11%; FMDV antiviral: 19%; HCMV antiviral: -26; Marburg entry inh: 1%[46.1 µM]; LASV entry inh: 0%

What do the screens show for `CCOC(=O)c1c(NC(=O)CN2CCCCC2)sc2c1CCC(C=O)=C2Cl`?
HCV inhibitor: 2.2µM*; FMDV antiviral: inconclusive; HCMV antiviral: 14; Marburg entry inh: 16%; LASV entry inh: -13%

What do the screens show for `CN(C)S(=O)(=O)N1CCC(Oc2ccc(C(=O)NC3Cc4ccccc4C3)cc2)CC1`?
HCV inhibitor: 3.5µM*; FMDV antiviral: inconclusive; HCMV antiviral: -81*

How did CCOC(=O)C[C@@H](C#N)c1cn(C)c2ccccc12 do in these assays?
Marburg entry inh: -18%

Results for COc1ccccc1N1CCN(Cc2nc(-c3ccc(F)cc3)oc2C)CC1 ?
HCV inhibitor: 22µM*; FMDV antiviral: inconclusive; HCMV antiviral: -12

How did Cc1nnc2n(-c3ccccc3)c(=O)c3c4c(sc3n12)C[C@H](C)CC4 do in these assays?
Marburg entry inh: -19%

Results for O=C(NCC(=O)N1CCN(Cc2ccccc2)CC1)c1ccc(Br)cc1 ?
HCV inhibitor: inconclusive; FMDV antiviral: -21%; HCMV antiviral: -8; Marburg entry inh: inconclusive; LASV entry inh: 7%[46.1 µM]

How did O=C(N/N=C/c1ccc2c(c1)OCO2)c1cc(-c2ccc(F)cc2)nc2ccccc12 do in these assays?
HCV inhibitor: -25%; FMDV antiviral: 22%; HCMV antiviral: 13; Marburg entry inh: inconclusive; LASV entry inh: 0.58µM*

How did O=C1CN(S(=O)(=O)c2ccccc2)CC(=O)N1CCc1ccccc1 do in these assays?
HCV inhibitor: 2%; FMDV antiviral: -14%; HCMV antiviral: -24; Marburg entry inh: -3%; LASV entry inh: 7%

What do the screens show for `Fc1ccc(NC(=S)Nc2cccc3ccccc23)cc1`?
HCV inhibitor: -24%; FMDV antiviral: 0%; HCMV antiviral: 6

How did Cc1ccc(CSC2=Nc3ccccc3C3=NC(=O)CN23)cc1 do in these assays?
HCV inhibitor: 7.9µM*; FMDV antiviral: -11%; HCMV antiviral: inconclusive; Marburg entry inh: inconclusive; LASV entry inh: inconclusive

Results for O=C(NNC(=O)c1ccc([N+](=O)[O-])o1)c1ccccc1 ?
HCV inhibitor: inconclusive; FMDV antiviral: -14%; HCMV antiviral: -92*; Marburg entry inh: inconclusive; LASV entry inh: -30%

What do the screens show for `COc1ccc(CCNCc2ccc(OCc3ccc(Cl)nc3)c(OC)c2)cc1OC`?
HCV inhibitor: inconclusive; FMDV antiviral: 0%; HCMV antiviral: -25; Marburg entry inh: 13µM*; LASV entry inh: 2%

What do the screens show for `COc1ccc(Nc2nccc3c2cc(-c2ccccc2OC)n3C)cc1OC`?
HCMV antiviral: -90*

How did O=C(Nc1ccc(N2CCCC2)cc1)c1ccccc1F do in these assays?
HCV inhibitor: inconclusive; FMDV antiviral: 21%; HCMV antiviral: 30; Marburg entry inh: inconclusive; LASV entry inh: -26%

What do the screens show for `Cc1ccc(Nc2nc3c(c(=O)[nH]2)CCCC3)cc1`?
HCV inhibitor: inconclusive; FMDV antiviral: 32%; HCMV antiviral: 22; Marburg entry inh: 2%; LASV entry inh: -1%

How did CCc1nnc(NC(=O)c2ccncc2)s1 do in these assays?
HCV inhibitor: -8%; FMDV antiviral: 26%; HCMV antiviral: 10; Marburg entry inh: 13%; LASV entry inh: 27%

Results for Cc1cccc(N2CCN(C(=O)COc3ccc4c(C)cc(=O)oc4c3C)CC2)c1C ?
HCV inhibitor: 10µM*; FMDV antiviral: inconclusive; HCMV antiviral: -34; Marburg entry inh: inconclusive; LASV entry inh: inconclusive

Results for COc1ccccc1NS(=O)(=O)c1cc(NC(=O)C2CCC2)ccc1N1CCCCC1 ?
HCV inhibitor: -15%; FMDV antiviral: 44%; HCMV antiviral: -30

What do the screens show for `COC(=O)NC(CC(C)=O)c1cccc(F)c1` (configuration not stated)?
Marburg entry inh: -7%[14.2 µM]

Results for Cc1ccc(Oc2nc3c(C)cccn3c(=O)c2/C=C(\C#N)C(N)=O)cc1 ?
HCV inhibitor: -19%; FMDV antiviral: 18µM*; HCMV antiviral: 11; Marburg entry inh: -2%; LASV entry inh: inconclusive

Results for COc1ccc2[nH]c(C)c(C(=O)CN3C[C@@H](C)O[C@@H](C)C3)c2c1 ?
Marburg entry inh: -1%

Results for COc1ccc(C=CNC(=O)Cc2ccc(OC)c(OC)c2)cc1 ?
Marburg entry inh: 24%[14.2 µM]

Results for COC(=O)C[C@@H]1C=C[C@@H](NC(=O)CN(C)C)[C@@H](CO)O1 ?
FMDV antiviral: -10%; HCMV antiviral: 4

Results for COc1ccc(-n2c(-c3ccco3)n[nH]c2=S)cc1 ?
HCV inhibitor: 2%; FMDV antiviral: 18%; HCMV antiviral: -2; Marburg entry inh: 21%; LASV entry inh: 14%

Results for COc1ccc(C)cc1-n1nnnc1SCc1cc(=O)n2cc(C)ccc2n1 ?
HCV inhibitor: inconclusive; FMDV antiviral: 16µM*; HCMV antiviral: -72*; Marburg entry inh: 3%[46.1 µM]; LASV entry inh: inconclusive

What do the screens show for `Cc1ccc(-c2nnc(Nc3ccc(O)cc3)c3ccccc23)cc1S(=O)(=O)N1CCOCC1`?
FMDV antiviral: inconclusive; HCMV antiviral: -88*; LASV entry inh: inconclusive

Results for COC(=O)c1cc(COC(=O)c2ccc(OC)c(S(=O)(=O)N3CCCC3)c2)oc1C ?
HCV inhibitor: 16µM*; FMDV antiviral: -7%; HCMV antiviral: -20; Marburg entry inh: inconclusive; LASV entry inh: 3%

How did Cc1ccc(-c2cc(C(=O)Nc3c(C)n(C)n(-c4ccccc4)c3=O)c3ccccc3n2)cc1 do in these assays?
HCV inhibitor: 4%; FMDV antiviral: inconclusive; HCMV antiviral: -63*; Marburg entry inh: inconclusive; LASV entry inh: inconclusive

What do the screens show for `COC(=O)c1ccc(COc2ccc(-c3nn[nH]n3)cc2)cc1`?
HCV inhibitor: 7%; FMDV antiviral: 13%; HCMV antiviral: -107*; Marburg entry inh: 15%; LASV entry inh: -19%

What do the screens show for `CC[N+]1(C)[C@@H]2CC[C@H]1CC(OC(=O)[C@H]1CCC(C(=O)OC3C[C@H]4CC[C@@H](C3)[N+]4(C)CC)(c3ccccc3)c3ccccc31)C2` (some centres not stated)?
HCV inhibitor: -9%; FMDV antiviral: -25%; HCMV antiviral: -69*

What do the screens show for `O=C(Nc1ccccc1O)c1cccc(S(=O)(=O)Nc2ccccc2O)c1`?
HCV inhibitor: -8%; FMDV antiviral: -23%; HCMV antiviral: -18; Marburg entry inh: -27%; LASV entry inh: -22%
